Hits are enriched below; roughly 2.9% of the tested compounds scored in any of these assays.
HePTP inh – inhibitors of human HePTP phosphatase, primary screen, biochemical, absorbance, leukemia target; Tyrosine-protein phosphatase non-receptor type 7 (Homo sapiens), P35236; recombinant HePTP phosphatase activity, OD absorbance; inhibition, % at 20 µM; 0.64% of 110,000 active; AID 521, 2006; in the data active = inhibition above about 50%
Target sequence (P35236 whole entry, looked up): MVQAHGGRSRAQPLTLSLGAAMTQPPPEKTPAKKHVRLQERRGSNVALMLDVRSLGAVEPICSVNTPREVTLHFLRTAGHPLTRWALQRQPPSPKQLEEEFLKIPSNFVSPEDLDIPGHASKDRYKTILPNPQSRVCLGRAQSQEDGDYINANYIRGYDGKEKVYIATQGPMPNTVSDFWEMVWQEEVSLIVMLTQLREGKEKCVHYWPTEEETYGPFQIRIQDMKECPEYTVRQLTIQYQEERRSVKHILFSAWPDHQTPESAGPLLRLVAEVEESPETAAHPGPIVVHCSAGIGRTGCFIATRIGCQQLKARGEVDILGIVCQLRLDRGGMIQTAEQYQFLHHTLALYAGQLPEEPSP
Calb biofilm kill – clotrimazole potentiators killing Candida biofilms, primary screen, with clotrimazole, Alamar Blue; C. albicans biofilm + clotrimazole; inhibition, % at 6 µM; 0.14% of 85,000 active; AID 834, 2007;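 active = inhibition above 20%; inactive = inhibition below 20%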;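 also: preformed 24 hr biofilms exposed to compound for 48 hr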
ERa SRC1 pot – enhancers of ERα–SRC-1 coactivator binding, primary screen, biochemical, TR-FRET, ERα LBD, low estradiol; TR-FRET ERalpha-LBD/SRC-Cy5 coactivator binding, 2 h; 100 = basal binding, no effect; coactivator binding (% of control), % at 25.6 µM; 1.3% of 86,000 active; AID 639, 2007; in the data active = activity above about 200%;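 also: binding measured in presence of low estradiol as agonist stimulus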
Smad3 inh – Smad3/FoxH1 peptide binding inhibitors, primary screen, biochemical, TR-FRET; Mothers against decapentaplegic homolog 3 (Homo sapiens), P84022; TR-FRET Smad3/Dy647-FoxH1 peptide binding, europium anti-His; inhibition, % at 25 µM; 0.29% of 88,000 active;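 active = compounds that reduce the energy-transfer binding signal between the protein and its labelled peptide by more than half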
ERb SRC1 inh – inhibitors of ERβ-SRC1 coactivator interaction, primary screen, biochemical, TR-FRET, ERβ LBD, SRC-1 peptide | Estrogen receptor beta (Homo sapiens), Q92731 | TR-FRET ER-beta LBD / SRC1-Cy5 peptide binding; receptor agonist-loaded with 1 µM estradiol | inhibition, % at 25.6 µM | 1.3% of 86,000 active | AID 633, 2007;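 active = compounds whose percent inhibition of the receptor-coactivator binding signal exceeds about 50% in the single-dose screen, limit read from the data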
ERa SRC1 inh – ERα–SRC-1 coactivator interaction inhibitors, primary screen, biochemical, TR-FRET, ERα LBD, estradiol-bound; Estrogen receptor (Homo sapiens), P03372; 1.7% of 86,000 active; TR-FRET ER-alpha LBD / SRC-1 peptide; AID 629, 2007; inhibition, % at 25.6 µM; in the data active = inhibition above about 50%
Numbers stand for hits; - = inactive; . = no result given; + = active, no number; ! = not active in a repeat; [ ] = another dose, or the depositor's remark.

SMILES	HePTP inh	Calb biofilm kill	ERa SRC1 pot	Smad3 inh	ERb SRC1 inh	ERa SRC1 inh
CCOc1ccc(/C=c2\sc3nc4ccccc4n3c2=O)cc1Cl	-	.	.	.	.	.
CCCn1c(=O)c(C(=O)Nc2cc(Cl)ccc2OC)c(O)c2ccccc21	-	.	.	.	.	.
COc1ccc(Cn2nnnc2C(c2ccccc2OC)N2CCC(C(N)=O)CC2)cc1 (stereo not drawn)	-	-	-	-	64	-
COc1ccc2nc(NC(=O)CCc3nc(-c4ccccc4F)no3)sc2c1	-	-	204	-	-	-
COc1ccc(N2CC(C(=O)O)CC2=O)cc1 (stereo not drawn)	.	-	-	-	71	-
CC(=O)C1=C(O)C(=O)N(CC2CCCO2)C1c1ccc([N+](=O)[O-])cc1 (stereo not drawn)	-	.	.	.	.	.
CC(=O)Nc1ccc(NC(=O)COc2ccc(Cl)cc2Br)cc1	-	.	.	.	.	.
Oc1ccc(-c2cn3c(n2)SCC3)cc1	.	-	-	-	67[fluorescence artefact?]	-
Cc1ccc(NC(=O)c2cnc3scc(C)n3c2=O)c(C)c1	-	-	220	-	-	50[fluorescence artefact?]
CN(c1ccc(F)cc1)S(=O)(=O)c1ccc2[nH]cc(C(=O)O)c(=O)c2c1	-	-	-	-	-	55[fluorescence artefact?]
C(=N\N1CCN(c2ccccn2)CC1)/c1ccc2c(c1)OCO2	-	.	.	.	.	.
O=C1C(c2ccccc2)=S=C2N=C(c3ccccc3)C=CN12	-	.	.	.	.	.
CC/C(=N/Nc1ccccc1Cl)c1cnnc(-c2ccccc2)n1	.	.	-	-	-	-
CC(=O)NN=C1CC(C)(C)NC(C)(C)C1	-	.	.	.	.	.
Cc1ccc(-c2csc3nnc(SCc4csc(C)n4)n23)cc1	-	-	365[fluorescence artefact?]	-	-	-
CC(=O)Nc1ccc2c(c1)/C(=C/c1ccc([N+](C)(C)C)cc1)c1ccccc1-2	.	.	.	93	.	.
COc1nc(-c2ccc(Cl)cc2)ccc1-c1noc(-c2ccco2)n1	-	-	376	-	-	-
CN1C(=O)C2(N=c3ccccc3=N2)c2ccccc21	-	-	-	-	91[fluorescence artefact?]	-
O=C(N/N=C/c1ccc(F)cc1)c1cc(Cl)cc(Cl)c1O	-	.	.	.	.	.
CCn1c2ccc(OC)cc2c2nc3ccccc3nc21	.	-	-	-	-	-
O=C(c1ccco1)N(Cc1ccccc1)C(Cc1ccccc1)c1cccs1 (stereo not drawn)	-	.	.	.	.	.
C[N@@+]1(CC[N@+]2(C)CCC[C@@H]2c2cccnc2)CCC[C@@H]1c1cccnc1	.	.	.	91	.	.
CCOc1ccc(N(C)S(=O)(=O)c2ccc3[nH]cc(C(=O)NCC4CCCO4)c(=O)c3c2)cc1 (stereo not drawn)	-	-	-	-	-	-
Cn1c(N)c(C(=O)CSc2nc3ccccc3n2-c2ccccc2)c(=O)n(C)c1=O	-	-	231[fluorescence artefact?]	-	-	-
COc1ccc(C(c2nnnn2CCc2ccccc2)N2CCN(C3CCCC3)CC2)cc1OC (stereo not drawn)	-	-	-	-	93[fluorescence artefact?]	-
SMILES	HePTP inh	Calb biofilm kill	ERa SRC1 pot	Smad3 inh	ERb SRC1 inh	ERa SRC1 inh
CCCc1nnc2n1N=C(c1ccc(-c3cc(Cl)ccc3Cl)o1)CS2	-	-	-	-	-	73
O=C(N/N=C/c1c(Cl)cccc1Cl)c1cc(-c2ccc(Br)cc2)n[nH]1	-	.	.	.	.	.
CCOc1ccc(-c2nnc3sc(-c4c(OC)cccc4OC)nn23)cc1	-	-	-	-	-	-
COc1cc(/C=c2\sc3nc4ccccc4n3c2=O)cc(I)c1OCC(=O)O	75	.	.	.	.	.
NC(=O)c1sc2nc3c(c(-c4ccc(Cl)cc4)c2c1N)CCCC3	.	-	252[fluorescence artefact?]	-	-	-
O=C1CC(c2ccco2)Cc2nc(Nc3nc(-c4ccccc4)c4ccccc4n3)ncc21 (stereo not drawn)	-	-	-	-	51[fluorescence artefact?]	-
CCOC(=O)c1cnn(-c2ccccn2)c1N	-	-	-	-	-	-
O=C(/C=C/c1ccco1)Nc1cc(Cl)cc(Cl)c1	-	.	.	.	.	.
COc1ccc(NS(=O)(=O)c2ccc(SC)cc2)cc1	-	-	-	-	-	-
c1ccc2c(c1)N1CCN=C1N2CCN1CCOCC1	-	.	.	.	.	.
Cc1ccnc(NC(=O)c2c(O)c3ccccc3n(C)c2=O)c1	-	-	345[fluorescence artefact?]	-	-	-
O=c1c2c(nc3cc(-c4ccco4)[nH]n13)CCS2	100	.	.	.	.	.
COC(=O)c1c(NC(=O)Cc2cccs2)sc2c1CCCC2	-	-	-	-	74	90[fluorescence artefact?]
O=C1NN(c2ccc(I)cc2)C(=O)/C1=C\c1ccccc1O	92	.	.	.	.	.
N#Cc1c(-c2ccco2)cc(-c2cccnc2)nc1N	-	-	-	-	-	-
O=C(O)C1C2C=CC3(CN(Cc4ccccc4)C(=O)C13)O2 (stereo not drawn)	-	.	.	.	.	.
Cc1noc(NS(=O)(=O)c2ccc(NC(=O)CSc3nc4c(cc3C#N)CCCCC4)cc2)c1C	.	-	-	-	-	-
N#C/C(=C\c1cccs1)c1nc2ccccc2s1	-	.	.	.	.	.
COc1ccccc1C=C1C(=O)NC(=S)N(c2ccccc2F)C1=O	-	.	.	.	.	.
COc1ccccc1NC(=O)NC(=O)N(C(C)C)S(C)(=O)=O	.	-	-	-	-	-
COc1nc(Nc2ccc(-c3nc4ccccc4o3)cc2)nc(N2CCOCC2)n1	-	-	-	-	-	62[fluorescence artefact?]
CC(C)c1nc2sc3c(SCC(=O)NCc4ccco4)ncnc3c2c2c1CCC2	-	-	+[fluorescence artefact?]	-	-	-
Cc1ccc(-n2[nH]c(=O)c(/C=c3/c(C)c(C#N)c4nc5ccccc5n4c3=O)c2O)cc1C	102	.	.	.	.	.
CC/C(=N\N1CCN(Cc2ccc(Cl)cc2)CC1)c1ccc(O)cc1	-	.	.	.	.	.
O=C1NN(c2ccccc2)C(=O)/C1=C\c1ccccc1O	-	.	.	.	.	.
SMILES	HePTP inh	Calb biofilm kill	ERa SRC1 pot	Smad3 inh	ERb SRC1 inh	ERa SRC1 inh
CSc1ccccc1NC(=O)c1ccccc1N(Cc1ccccc1)S(C)(=O)=O	.	-	-	-	59	-
COc1ccc(OC)c(NC(=O)c2cc(-c3ccc(C)cc3O)n[nH]2)c1	-	-	-	-	-	70
Cc1ccc(S(=O)(=O)N2CCN(c3ccc(S(=O)(=O)N4CCOCC4)cn3)CC2)cc1	.	-	346[fluorescence artefact?]	-	-	-
Cn1c(SCC(=O)N2CCN(c3ccccc3)CC2)nnc1-c1cc2ccccc2o1	-	-	-	-	-	-
Cc1ccc(N2CC(C(N)=O)CC2=O)cc1C (stereo not drawn)	-	-	-	-	-	-
Cc1cc(C)nc(NC(=O)c2ccc(Cl)c(Cl)c2)n1	.	-	-	-	-	-
CC(C)(C)NC(=O)Cc1ccc(S(=O)(=O)N2CCCC2)s1	.	-	-	-	-	58[fluorescence artefact?]
O=S(=O)(O)c1ccc2c(N=Nc3cccc4ccccc34)c(O)c(S(=O)(=O)O)cc2c1	.	.	.	-	.	.
CN1C(=O)c2c(sc3c2CCCC3)NC1c1ccccc1O (stereo not drawn)	-	-	-	-	78[fluorescence artefact?]	-
CCOc1ccc(NC(=O)NCCCn2c(C)nc3cc(C)c(C)cc32)cc1	.	-	-	-	-	-

Screening data as filed in PubChem BioAssay.
